Pf Dd2 inh: P. falciparum Dd2 growth inhibitors, primary screen, SYBR Green fluorescence, single dose replicates | activity change, % at 10 µM | actives 2.3% (n = 94,000) | AID 1159554, 2015 | 72 h; stronger effect = lower value; in the data active means activity change below about -80%; inconclusive means no clear call, values can overlap the other calls
C diff HTS: C. difficile growth inhibitors, primary screen, HTS. Clostridium difficile clinical isolate growth, OD600, 24 h; stronger effect = lower value. actives 0.25% (n = 86,000). growth activity, negative = inhibition, % at 16 µg/mL (by protocol). AID 1259249, 2017;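 active means mean growth activity at or below -80% and every replicate also at or below -80%; inconclusive means mean at or below -80% but some replicate above -80%; inactive means mean growth activity above -80%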;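 further: 0% = DMSO wells and -100% = levofloxacin 16 µg/mL wells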
T cruzi growth-1: T. cruzi intracellular proliferation inhibitors, primary screen, cell-based, beta-gal Tulahuen parasites, NIH3T3 host, luminescence | inhibition, % at 8.34 µM | actives 5.9% (n = 77,000) | T. cruzi beta-gal in NIH3T3, GalScreen luminescence, 90 h;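 active means mean inhibition above about 93%, with at least 55% of replicates each passing it, limit read from the data, passing the limit was not always enough; inconclusive means only one of those two conditions holds; inactive means neither condition holds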
T cruzi growth-2: T. cruzi intracellular proliferation inhibitors, confirmation, cell-based, NIH3T3 host, beta-gal parasite, luminescence, cherry-pick; shares compounds with T cruzi growth-1; T. cruzi beta-gal in NIH3T3, GalScreen luminescence, 90 h; inhibition, % at 8.35 µM; actives 72% (n = 5,600); AID 651739, 2012;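 active means mean replicate inhibition above about 95% and at least 55% of replicates individually reaching it, limit read from the data; inconclusive means only one of the two criteria is met; inactive means neither criterion is met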
T cruzi growth-3: inhibitors of intracellular T. cruzi replication, confirmation, NIH3T3 host cells, beta-gal parasites, cherry-pick, set 2; actives 21% (n = 5,600); inhibition, % at 2.09 µM; shares compounds with T cruzi growth-1; AID 651740, 2012; T. cruzi beta-gal in NIH3T3, GalScreen luminescence, 90 h;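 active means mean inhibition above about 95%, with at least 55% of replicates also reaching it, limit read from the data; inconclusive means meets just one of the two conditions; inactive means meets neither condition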;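 further: plate controls were neutral control median for no effect and positive control median for full effect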
3T3 cytotox: cytotoxicity in mouse NIH/3T3 fibroblasts, confirmation, cytotoxicity control for T. cruzi proliferation inhibitor project, cell-based, cherry-pick, single point; actives 14% (n = 5,600); shares compounds with T cruzi growth-1; NIH/3T3 viability, CellTiter-Glo ATP luminescence, 90 h; cytotoxicity (signal decrease), % at 8.35 µM;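 active means mean signal decrease across replicates above about 35% based on untreated-well scatter, with enough replicates individually passing, limit read from the data; inconclusive means no rule stated though some were filed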;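 further: 0% = median of neutral control wells and 100% = median of positive control wells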
3T3 cytotox 2: NIH/3T3 fibroblast cytotoxicity, confirmation, cytotoxicity control, cell-based, cherry-pick, single point, set 2; shares compounds with T cruzi growth-1; NIH/3T3 viability, CellTiter-Glo ATP luminescence, 90 h; inhibition, % at 24.9 µM; actives 56% (n = 5,600);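 active means mean loss of cell viability signal at or above a set limit, and enough replicates individually reaching it; inconclusive means meets only the mean limit or only the replicate share; inactive means meets neither condition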;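 further: 0% = median of neutral control wells and 100% = median of positive control wells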
The depositor's hits bear a star; ? = inconclusive; . = no result shown. Compounds with a hit are over-represented: about 6.8% of the library has one in this group of screens.

SMILES	Pf Dd2 inh	C diff HTS	T cruzi growth-1	T cruzi growth-2	T cruzi growth-3	3T3 cytotox	3T3 cytotox 2
OC[C@H]1[C@H](c2ccc(C#Cc3ccccc3F)cc2)[C@H]2CN(Cc3cncnc3)CCCCN21	-14	-3	101*	108*	70	40*	103*
C[C@@H]1CN([C@@H](C)CO)S(=O)(=O)c2ccc(-c3ccc(F)cc3)cc2O[C@@H]1CN(C)C(=O)Nc1ccc(F)cc1	-24	.	123*	111*	63	24	62*
Cc1noc(C)c1NC(=O)NC[C@H]1CC[C@H]2[C@H](CN2Cc2cccc(-c3ccccn3)c2)O1	20	4	.	.	.	.	.
COc1cccc(NC(=O)N(C)C[C@@H]2Oc3cc(C#Cc4ccccc4)ccc3S(=O)(=O)N([C@H](C)CO)C[C@H]2C)c1	?	31	?	99*	92	52*	39*
COc1cccc(NC(=O)N(C)C[C@@H]2Oc3cc(-c4ccccc4OC)ccc3S(=O)(=O)N([C@H](C)CO)C[C@@H]2C)c1	-42	-8	.	.	.	.	.
O=C(C[C@H]1C[C@H]2c3cc(NC(=O)NC4CCCC4)ccc3O[C@H]2[C@@H](CO)O1)NC1CCCCC1	19	-9	31	.	.	.	.
COc1ccccc1NC(=O)N1CCCCN2[C@H](CO)[C@H](c3ccc(C#Cc4ccccc4)cc3)[C@@H]2C1	?	-3	78	.	.	.	.
COc1cccc(-c2ccc([C@@H]3[C@H]4CN(C(=O)NC(C)C)CCCCN4[C@H]3CO)cc2)c1	33	-2	75	.	.	.	.
CN1c2ccc(-c3cccc(F)c3)cc2[C@H]2[C@H](CCN2C(=O)CC2CC2)[C@@H]1CO	-4	2	98*	102*	67	28	2
CCCC(=O)N1CC2(C1)CN(Cc1ccncc1)[C@H](CO)c1[nH]c3cc(OC)ccc3c12	-59	4	.	.	.	.	.
COc1ccc(S(=O)(=O)Nc2ccc3c(c2)CC(=O)N([C@@H](C)CO)C[C@H](C)[C@@H](CN(C)Cc2ccncc2)O3)cc1	-1	1	.	.	.	.	.
C[C@H](CO)N1C[C@H](C)[C@@H](CN(C)Cc2ccccc2)Oc2cc(C#CC3CC3)ccc2S1(=O)=O	-16	2	128*	97*	93	-5	105*
N#C[C@@H]1[C@@H](c2ccccc2)[C@H](CO)N1C(=O)CN1CCOCC1	23	-18	64	.	.	.	.
Cc1ccccc1S(=O)(=O)N1CCCCN2[C@@H](CO)[C@H](c3ccc(-c4cccnc4)cc3)[C@@H]2C1	-25	4	102*	102*	71	30	38*
CCCNC(=O)Nc1ccc2c(c1)C(=O)N(C)[C@H]1CC[C@H](CC(=O)NCCCN(C)C)O[C@H]1CO2	13	1	-18	.	.	.	.
CC(C)NC(=O)N(C)C[C@H]1OCCCC[C@H](C)Oc2ccc(NC(=O)Cc3ccccc3)cc2C(=O)N([C@H](C)CO)C[C@H]1C	-14	0	19	.	.	.	.
C[C@H]1CCCCO[C@H](CN(C)Cc2ccc(C(F)(F)F)cc2)[C@@H](C)CN([C@@H](C)CO)C(=O)c2cc(NC(=O)c3ccccc3)ccc2O1	-42	19	74	.	.	.	.
COc1ccc(NC(=O)N(C)C[C@@H]2Oc3ccc(NS(=O)(=O)c4ccc(OC)cc4)cc3CC(=O)N([C@@H](C)CO)C[C@H]2C)cc1	26	-6	-28	.	.	.	.
C[C@H](CO)N1C[C@H](C)[C@H](CN(C)Cc2ccc(Cl)c(Cl)c2)OCCCC[C@H](C)Oc2ccc(NC(=O)Nc3ccc(F)cc3)cc2C1=O	-12	.	100*	83	108*	14	55*
O=C(Nc1cc(F)ccc1F)N1CCCCN2[C@H](C1)[C@H](c1ccc(-c3ccccc3)cc1)[C@@H]2CO	-7	20	99*	108*	61	30	20
C[C@@H](O)C#Cc1ccc([C@H]2[C@H]3CN(C(=O)c4ccncc4)CCCCN3[C@H]2CO)cc1	-5	-7	?	?	-7	7	13
C[C@H]1CCCCO[C@H](CN(C)Cc2ccccc2)[C@@H](C)CN([C@@H](C)CO)C(=O)c2cc(NC(=O)Nc3cccc4ccccc34)ccc2O1	-42	27	.	.	.	.	.
COc1ccc(S(=O)(=O)Nc2ccc3c(c2)C(=O)N([C@@H](C)CO)C[C@@H](C)[C@H](CN(C)S(=O)(=O)c2ccc(Cl)cc2)OCCCC[C@H](C)O3)cc1	-64	1	100*	108*	90	-1	3
C[C@H]1CN([C@@H](C)CO)S(=O)(=O)c2ccc(-c3ccc(F)cc3)cc2O[C@@H]1CN(C)C(=O)Nc1ccc(F)cc1	-32	.	119*	103*	48	20	58*
Cc1ccccc1S(=O)(=O)N1CC[C@H]2[C@H](CO)Nc3ccc(-c4ccccc4)cc3[C@H]21	17	66	93	.	.	.	.
SMILES	Pf Dd2 inh	C diff HTS	T cruzi growth-1	T cruzi growth-2	T cruzi growth-3	3T3 cytotox	3T3 cytotox 2
C[C@H]1CCCCO[C@@H](CN(C)C(=O)Nc2ccc3c(c2)OCO3)[C@@H](C)CN([C@@H](C)CO)C(=O)c2cc(NC(=O)Cc3ccccc3)ccc2O1	-60	-1	?	103*	11	6	-9
CC(C)NC(=O)Nc1ccc2c(c1)C(=O)N([C@@H](C)CO)C[C@@H](C)[C@@H](CN(C)C(=O)c1ccccc1)OCCCC[C@H](C)O2	44	-2	5	.	.	.	.
O=C(Nc1ccccc1)N1C[C@@H]2[C@H](c3ccccc31)[C@@H](CO)N2CC1CCCC1	-19	18	-19	.	.	.	.
COc1cccc(NC(=O)N(C)C[C@@H]2Oc3cc(-c4ccccc4F)ccc3S(=O)(=O)N([C@@H](C)CO)C[C@@H]2C)c1	-60	8	87	.	.	.	.
C[C@H](CO)N1C[C@H](C)[C@@H](CN(C)Cc2ccncc2)Oc2ncc(-c3ccc(C#N)cc3)cc2C1=O	-17	-6	-33	.	.	.	.
CNC[C@@H]1Oc2cc(C#CCC3CCCC3)ccc2S(=O)(=O)N([C@@H](C)CO)C[C@H]1C	-61	20	?	101*	60	?	105*
Cc1ccc(-c2ccc3c(c2)O[C@H](CN(C)Cc2cncnc2)[C@@H](C)CN([C@@H](C)CO)S3(=O)=O)cc1	-11	0	.	.	.	.	.
COc1ccc(CN2C(=O)[C@@H]3[C@H]4C(=O)O[C@H](c5ccccc5)[C@@H](C)N(C)C(=O)CC/C=C/[C@H]4O[C@@]34C=CCN(Cc3ccccc3)C(=O)[C@@H]24)cc1	.	10	.	.	.	.	.
OC[C@H]1[C@@H](c2ccccc2)C2(CN(CCC(F)(F)F)C2)N1Cc1ccncc1	-6	11	.	.	.	.	.

From PubChem BioAssay
